Results published in PubChem BioAssay (NCATS).
Records with an inconclusive call do not appear. A number with no mark means an inactive call. Active and inactive are the calls of the source. Calls come from the whole dose curve; as a rule, active = well fitted curve in the direction sought with a large enough effect; inconclusive = small, poorly fitted or top-dose-only effect, or another doubt; inactive = no such curve, though single readings can be large; an effect the other way counts as inactive or inconclusive.

system: Zika virus NS2B-NS3 protease (unlinked); experiment: Optimization of GU AMC qHTS for Zika virus inhibitors: Unlinked NS2B-NS3 protease assay (AID 1347151); settings: recombinant ZIKV NS2B-NS3 protease, fluorogenic AMC substrate; series mostly up to 52.5 µM; activity change, negative = inhibition: at the top concentration;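 note: 0% = no-inhibitor control and -100% = no-enzyme control; nearly all actives have a fitted effect of over 80% in size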
Method in brief: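 Fluorescence gain (340/450 nm) over 15 min at room temperature, ~20% conversion, gave percent inhibition fitted to a 4-parameter Hill equation; enzyme was unlinked NS2B-NS3 (25 nM final), pH 8.0 Tris buffer.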

Row | Compound | activity change, negative = inhibition [%]
1 | CC(C)Cc1ccc([C@H](C)C(=O)O)cc1 | -3.16
2 | Nc1nc(Nc2ccccc2)nc2c1ncn2[C@@H]1O[C@H](CO)[C@@H](O)[C@H]1O | 2.53
3 | C=CC(N)CCC(=O)O (stereo not given) | -5.49
4 | C[N+](C)(C)CCOP(=O)(O)OP(=O)([O-])OC[C@H]1O[C@@H](n2ccc(N)nc2=O)[C@H](O)[C@@H]1O | -5.59
5 | CCN(CC)c1ncnc2c1ncn2[C@@H]1O[C@H](COP(=O)(O)OP(=O)(O)C(Br)(Br)P(=O)(O)O)[C@@H](O)[C@H]1O | 1.24
6 | Nc1nc(Cl)nc2c1ncn2[C@@H]1O[C@H](COP(=O)(O)OP(=O)(O)OP(=O)(O)O)[C@@H](O)[C@H]1O | -14.3
7 | O=[N+]([O-])c1ccc(CSc2ncnc3c2ncn3[C@@H]2O[C@H](CO)[C@@H](O)[C@H]2O)cc1 | 2.67
8 | O=C1/C(=C/c2ccsc2)CC/C1=C\c1cccs1 | -15.3
9 | CCCCC#Cc1nc(NC)c2ncn([C@@H]3O[C@H](CO)[C@@H](O)[C@H]3O)c2n1 | -10.9

system: Zika virus NS2B-NS3 protease; experiment: Primary screen GU AMC qHTS for Zika virus inhibitors (AID 1347154); settings: Zika NS2B-NS3 unlinked protease, AMC fluorogenic substrate; series mostly up to 54.1 µM; activity change, negative = inhibition: at the top concentration;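 note: 0% = no-inhibitor control and -100% = no-enzyme control; nearly all actives have a fitted effect of over 70% in size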
Method in brief: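 Fluorogenic AMC-substrate cleavage by noncovalent NS2B-NS3 protease complex (25 nM, pH 8.0 Tris buffer with Tween 20) followed for 15 minutes at room temperature (~20% conversion). Percent inhibition from ex340/em450 signal change, fitted by 4-parameter Hill equation.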

Row | Compound | activity change, negative = inhibition | Potency
10 | CCCCCCCCCCCCCCCC(=O)OC(C)C | 1.2% | 
11 | Clc1ccccc1-c1nc(-c2ccncc2)no1 | -2.17% | 
12 | Nc1ccc(C(=O)O)c(O)c1 | -3.63% | 
13 | O=C(OCc1ccccc1)c1ccccc1 | -1.37% | 
14 | CN(C)CCn1nnnc1SCC1=C(C(=O)O)N2C(=O)[C@@H](NC(=O)Cc3csc(N)n3)[C@H]2SC1 | 4.57% | 
15 | CN1CCc2ccccc2Cc2[nH]c3ccccc3c2CC1 | 24.7% | 
16 | O=c1[nH]c2ccccc2n1CCCN1CCN(C(c2ccccc2)c2ccccc2)CC1 | -14.4% | 
17 | CNC(=O)c1c(I)c(NC(=O)CCCCC(=O)Nc2c(I)c(C(=O)O)c(I)c(C(=O)NC)c2I)c(I)c(C(=O)O)c1I | -2.04% | 
18 | O=C1CN(/N=C/c2ccc(-c3ccc([N+](=O)[O-])cc3)o2)C(=O)N1 | 16.9% [at 104 µM] | 
19 | NCCO | 1.7% [at 104 µM] | 
20 | C#C[C@]1(O)CC[C@H]2[C@@H]3CCc4cc(O)ccc4[C@H]3CC[C@@]21C | -8.29% | 
21 | COc1ccc(-c2cc(=S)ss2)cc1 | -9.05% | 
22 | O=C(O)/C=C\C(=O)O | -2.45% | 
23 | O=C(O)Cc1ccc2c(c1)C(=O)c1ccccc1CO2 | -0.0253% | 
24 | C[N+]1(C)[C@@H]2CC(OC(=O)[C@H](CO)c3ccccc3)C[C@H]1[C@@H]1O[C@@H]12 (stereo not given in full) | -3.98% | 
25 | Nc1nc2ccc([N+](=O)[O-])cc2s1 | -9.46% [at 104 µM] | 
26 | Cc1c(C(=O)O)c(O)cc2c1C(=O)c1c(O)c([C@@H]3O[C@H](CO)[C@@H](O)[C@H](O)[C@H]3O)c(O)c(O)c1C2=O | -20.8% | 
27 | O=C(CS)Nc1ccccc1 | -5.63% | 
28 | COC(=O)C1=C(C)NC(C)=C(C(=O)OCC(C)C)C1c1ccccc1[N+](=O)[O-] (stereo not given) |  | inactive
29 | O=c1cc(-c2ccccc2)oc2ccccc12 | -5.73% [at 104 µM] | 
30 | N=C(N)N | 0.732% | 
31 | O=C1CN(/N=C/c2ccc([N+](=O)[O-])o2)C(=O)N1 | -8.24% | 
32 | S=c1[nH]c2ccccc2s1 | -3.33% [at 104 µM] | 
33 | CCCCCCOc1ccccc1C(N)=O | -3.05% | 
34 | COc1cc(/C=C/C(=O)CC(=O)/C=C/c2ccc(O)c(OC)c2)ccc1O | 11% | 
35 | O=C(O)Cc1ccc(-c2ccccc2)cc1 | 0.212% | 
36 | Cc1nc2ccccc2n1Cc1ccc(Cl)cc1 | -6.25% | 

molecular target: Lysine-specific demethylase 5B (Homo sapiens) (UniProt Q9UGL1); experiment: Optimization screen for KDM5B Histone Demethylases FDH coupled qHTS against the LOPAC library (AID 1347166); settings: KDM5B demethylation, FDH-coupled NADH fluorescence (FDH is formaldehyde dehydrogenase); series mostly up to 57.5 µM; activity, negative = inhibition: at the top concentration; note: 0% is about no effect
Method in brief: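 KDM5BDeltaAP (200nM final) preincubated 10 min with compound, then 12.5uM H3K4Me3, 25uM a-ketoglutarate, ascorbate, Fe(II), NAD+ and FDH added; 50mM HEPES pH 7.5, 0.01% Tween-20. NADH fluorescence (340/450 nm) change over 30 min, room temperature.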

Chain of Lysine-specific demethylase 5B (Homo sapiens) (Q9UGL1 whole entry, looked up): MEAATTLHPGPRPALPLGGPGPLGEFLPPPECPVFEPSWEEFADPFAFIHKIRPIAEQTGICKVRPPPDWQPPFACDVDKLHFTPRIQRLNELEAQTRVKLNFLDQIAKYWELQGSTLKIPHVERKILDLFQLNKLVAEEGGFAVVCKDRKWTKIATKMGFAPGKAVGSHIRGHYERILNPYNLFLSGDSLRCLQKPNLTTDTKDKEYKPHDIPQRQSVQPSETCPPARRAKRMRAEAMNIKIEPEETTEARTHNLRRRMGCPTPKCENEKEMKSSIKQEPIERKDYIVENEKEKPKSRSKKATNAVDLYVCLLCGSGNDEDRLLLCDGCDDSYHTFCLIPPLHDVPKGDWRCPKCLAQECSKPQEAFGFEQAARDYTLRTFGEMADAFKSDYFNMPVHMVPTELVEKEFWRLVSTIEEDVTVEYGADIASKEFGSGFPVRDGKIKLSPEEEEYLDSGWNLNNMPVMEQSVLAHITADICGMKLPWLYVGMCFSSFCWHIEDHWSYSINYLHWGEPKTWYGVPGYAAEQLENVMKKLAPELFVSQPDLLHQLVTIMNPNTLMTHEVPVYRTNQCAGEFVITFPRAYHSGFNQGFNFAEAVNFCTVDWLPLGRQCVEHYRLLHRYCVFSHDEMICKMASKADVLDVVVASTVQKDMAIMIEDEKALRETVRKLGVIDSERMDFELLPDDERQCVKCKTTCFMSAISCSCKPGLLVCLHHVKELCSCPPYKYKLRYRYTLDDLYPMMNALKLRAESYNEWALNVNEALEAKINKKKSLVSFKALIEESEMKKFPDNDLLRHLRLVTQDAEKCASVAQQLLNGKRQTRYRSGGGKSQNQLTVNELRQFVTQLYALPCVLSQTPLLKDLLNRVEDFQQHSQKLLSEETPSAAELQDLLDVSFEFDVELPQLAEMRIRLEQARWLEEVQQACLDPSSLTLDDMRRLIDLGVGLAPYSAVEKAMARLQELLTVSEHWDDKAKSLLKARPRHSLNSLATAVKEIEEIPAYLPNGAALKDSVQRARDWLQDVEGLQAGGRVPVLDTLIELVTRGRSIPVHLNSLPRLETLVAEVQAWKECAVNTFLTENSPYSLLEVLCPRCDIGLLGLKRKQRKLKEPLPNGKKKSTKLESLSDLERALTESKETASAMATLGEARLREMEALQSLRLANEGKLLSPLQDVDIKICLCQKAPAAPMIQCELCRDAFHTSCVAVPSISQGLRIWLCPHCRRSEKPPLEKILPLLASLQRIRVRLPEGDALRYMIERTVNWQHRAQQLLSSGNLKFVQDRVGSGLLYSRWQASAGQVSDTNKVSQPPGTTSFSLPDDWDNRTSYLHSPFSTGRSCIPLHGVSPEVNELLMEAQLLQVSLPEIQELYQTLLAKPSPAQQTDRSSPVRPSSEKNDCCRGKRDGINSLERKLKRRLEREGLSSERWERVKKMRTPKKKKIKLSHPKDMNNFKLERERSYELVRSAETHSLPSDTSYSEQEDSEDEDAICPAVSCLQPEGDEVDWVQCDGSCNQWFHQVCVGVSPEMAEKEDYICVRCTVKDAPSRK

Row | Compound | activity, negative = inhibition [%]
37 | CC(C)Cc1ccc([C@H](C)C(=O)O)cc1 | -5.14
38 | Nc1nc(Nc2ccccc2)nc2c1ncn2[C@@H]1O[C@H](CO)[C@@H](O)[C@H]1O | -8.11
39 | C=CC(N)CCC(=O)O (stereo not given) | -3.05
40 | C[N+](C)(C)CCOP(=O)(O)OP(=O)([O-])OC[C@H]1O[C@@H](n2ccc(N)nc2=O)[C@H](O)[C@@H]1O | -0.67
41 | CCN(CC)c1ncnc2c1ncn2[C@@H]1O[C@H](COP(=O)(O)OP(=O)(O)C(Br)(Br)P(=O)(O)O)[C@@H](O)[C@H]1O | -6.63
42 | Nc1nc(Cl)nc2c1ncn2[C@@H]1O[C@H](COP(=O)(O)OP(=O)(O)OP(=O)(O)O)[C@@H](O)[C@H]1O | -8.13
43 | O=[N+]([O-])c1ccc(CSc2ncnc3c2ncn3[C@@H]2O[C@H](CO)[C@@H](O)[C@H]2O)cc1 | -3.57
44 | O=C1/C(=C/c2ccsc2)CC/C1=C\c1cccs1 | -11.6
45 | CCCCC#Cc1nc(NC)c2ncn([C@@H]3O[C@H](CO)[C@@H](O)[C@H]3O)c2n1 | -16.3
